Some test systems named below: NCI-H23 lung; NCI-H226 lung; NCI-H322M lung; HOP-62 NSCLC; NCI-H460 lung; HOP-92 NSCLC; NCI-H522 lung; A549/ATCC NSCLC; 786-0 renal; COLO 205 colon; DU-145 prostate; K-562 leukemia; MALME-3M melanoma; RXF 393 renal; SF-268 CNS; SF-295 CNS; SF-539 CNS; UACC-257 melanoma; M14 melanoma; MDA-MB-231 breast.
Holding throughout (assay): NCI-60 one-dose screen, 48 h (100 = growth as untreated, 0 = no growth, -100 = all killed)
What all share (details): 10 µM unless noted

Our source for the growth values is PubChem BioAssay (NCI).

The structures appear in SMILES notation. The panel holds about 83,000 compounds, 20% with a hit somewhere; the sample as a whole holds those more often.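 48-hour exposure, single concentration, 96-well plates; percent growth endpoint where 0 means no net growth. Active: below 10.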 Values without a mark were called inactive. Calls of active or inactive are those of the source.

With `O=c1cc(C(F)(F)F)[nH]c(=S)[nH]1`, the growth in the test on NCI-H23 lung was 103%; with NCI-H226 lung, 112%; in the test with NCI-H322M lung, 101%; in the test with HOP-62 NSCLC it was 100%; in the test on NCI-H460 lung, 112%; in the test on HOP-92 NSCLC, 126%. In addition, the growth was 99.4% with NCI-H522 lung; 98.1% with A549/ATCC NSCLC; 104% with 786-0 renal; 109% with COLO 205 colon; 109% in the test with DU-145 prostate; 111% with K-562 leukemia. The growth was 96.6% in the test on MALME-3M melanoma; 104% in the test with RXF 393 renal; 121% in the test with SF-268 CNS; 98.3% in the test with SF-295 CNS; 96.5% in the test with SF-539 CNS; 99.2% in the test with UACC-257 melanoma. Besides, the growth with M14 melanoma is 108%.
`COc1ccc(NNS(=O)(=O)O)cc1`: the growth with NCI-H23 lung is 98.3%; in the test on NCI-H226 lung it was 95%; in the test on NCI-H322M lung, 116%; in the test on HOP-62 NSCLC, 85.1%; in the test with NCI-H460 lung it was 105%; in the test with HOP-92 NSCLC it was 80.3%. In addition, the growth with NCI-H522 lung is 96%; in the test with A549/ATCC NSCLC, 95.3%; in the test on 786-0 renal it was 103%; in the test with COLO 205 colon, 104%; in the test with DU-145 prostate, 111%; in the test on K-562 leukemia it was 99.5%. Moreover, the growth in the test on MALME-3M melanoma was 104%; in the test on RXF 393 renal, 95.1%; in the test with SF-268 CNS it was 106%; in the test on SF-295 CNS, 92.5%; in the test with SF-539 CNS it was 95.1%; with M14 melanoma, 92.5%.
Regarding `OC1Cc2ccccc2C1`, the growth is 90.2% with NCI-H23 lung; 101% with NCI-H226 lung; 98.7% in the test with NCI-H322M lung; 95.7% with HOP-62 NSCLC; 104% with NCI-H460 lung; 68.7% with HOP-92 NSCLC. Besides, the growth in the test with NCI-H522 lung was 92.6%; with A549/ATCC NSCLC it was 97.1%; in the test with 786-0 renal, 98.7%; in the test with COLO 205 colon, 98.8%; with DU-145 prostate, 103%; in the test with K-562 leukemia it was 48.3%. For the same compound, the growth in the test on MALME-3M melanoma was 95.2%; with RXF 393 renal it was 101%; in the test with SF-268 CNS, 102%; in the test with SF-295 CNS, 95.2%; with SF-539 CNS it was 97.1%; with UACC-257 melanoma, 90.9%. Also, in the test with M14 melanoma, the growth was 94.9%.
Regarding `Ic1cccs1`, the growth was 97.7% with NCI-H23 lung; 107% with NCI-H226 lung; 105% in the test with NCI-H322M lung; 99% with HOP-62 NSCLC; 108% in the test on NCI-H460 lung; 121% in the test on HOP-92 NSCLC. Besides, the growth in the test on NCI-H522 lung was 97.5%; in the test on A549/ATCC NSCLC it was 98%; with 786-0 renal it was 105%; in the test with COLO 205 colon, 117%; in the test with DU-145 prostate it was 107%; with K-562 leukemia, 102%. The growth with MALME-3M melanoma is 94.6%; with RXF 393 renal, 119%; in the test on SF-268 CNS it was 99.3%; in the test with SF-295 CNS, 95.9%; with SF-539 CNS, 101%; in the test on UACC-257 melanoma, 99.5%. The growth in the test on M14 melanoma is 104%.
Turning to `C=CCNC(=S)N/C=C(/C(=O)c1ccccc1)c1ccccc1`, the growth is 97.4% with NCI-H23 lung; 104% with NCI-H226 lung; 111% in the test with NCI-H322M lung; 96.7% in the test with HOP-62 NSCLC; 104% with NCI-H460 lung; 95.7% in the test on HOP-92 NSCLC. For the same compound, the growth was 109% in the test on NCI-H522 lung; 103% with A549/ATCC NSCLC; 111% with 786-0 renal; 95.3% with COLO 205 colon; 109% in the test with DU-145 prostate; 102% with K-562 leukemia. Moreover, the growth is 107% with MDA-MB-231 breast; 111% with RXF 393 renal; 98.2% in the test with SF-268 CNS; 110% in the test on SF-295 CNS; 101% in the test with SF-539 CNS; 109% in the test on UACC-257 melanoma. For the same compound, in the test with M14 melanoma, the growth is 91.9%.
`Nc1cc2c(cc1Cl)C(=O)c1ccccc1C2=O`: the growth in the test with NCI-H23 lung is 0.869% (active); with NCI-H226 lung it was 12.7%; in the test with NCI-H322M lung, 30.2%; with HOP-62 NSCLC, 26.8%; with NCI-H460 lung it was 0.87% (active); with HOP-92 NSCLC, -1.69% (active). Besides, the growth in the test on NCI-H522 lung was 65%; in the test on A549/ATCC NSCLC, 27.2%; with 786-0 renal, -19% (active); in the test with COLO 205 colon it was 76.2%; in the test on DU-145 prostate it was 67.7%; in the test with K-562 leukemia it was 72.4%. Besides, the growth was 64.7% in the test on MALME-3M melanoma; 72.2% in the test with RXF 393 renal; 44.5% in the test on SF-268 CNS; 35.4% in the test with SF-295 CNS; -82% (active) with SF-539 CNS; 89.8% in the test with UACC-257 melanoma. In the test on M14 melanoma, the growth is 85.3%.
On to `C1C[S+]2CC[S+]1CC2`, for which the growth is 97.9% in the test on NCI-H23 lung; 98.3% with NCI-H226 lung; 111% in the test with NCI-H322M lung; 104% in the test on HOP-62 NSCLC; 101% with NCI-H460 lung; 111% in the test on HOP-92 NSCLC. For the same compound, the growth in the test with NCI-H522 lung was 98.5%; in the test with A549/ATCC NSCLC, 98.9%; in the test with 786-0 renal, 111%; in the test on COLO 205 colon it was 116%; with DU-145 prostate, 105%; in the test with K-562 leukemia, 104%. In addition, the growth is 99.9% in the test on MALME-3M melanoma; 106% with RXF 393 renal; 102% in the test with SF-268 CNS; 99% in the test with SF-295 CNS; 108% in the test with SF-539 CNS; 94.9% in the test with UACC-257 melanoma. Besides, in the test on M14 melanoma, the growth is 101%.
Turning to `Cc1[nH]n(-c2ccccc2)c(=O)c1C=NC(=S)C(N)=S`, the growth in the test with NCI-H23 lung is 98.1%; in the test with NCI-H226 lung, 99.7%; in the test with NCI-H322M lung, 110%; with HOP-62 NSCLC it was 104%; in the test with NCI-H460 lung, 107%; with HOP-92 NSCLC, 84%. The growth in the test with NCI-H522 lung is 86.2%; with A549/ATCC NSCLC it was 93.6%; in the test on 786-0 renal, 104%; with COLO 205 colon it was 106%; with DU-145 prostate, 106%; with K-562 leukemia, 101%. Besides, the growth is 98.9% in the test with MDA-MB-231 breast; 106% in the test with RXF 393 renal; 100% with SF-268 CNS; 98.4% in the test on SF-295 CNS; 106% in the test on SF-539 CNS; 97.7% in the test with UACC-257 melanoma. For the same compound, in the test with M14 melanoma, the growth was 103%.
